# Reference: PubChem BioAssay
# Key:
# [1] = biological target: Tumor necrosis factor receptor superfamily member 10B (Homo sapiens) (UniProt O14763); test: caspase-8 TRAIL sensitization, hit retest, confirmation, cell-based, NB7+caspase-8, with/without TRAIL, luminescence panel (AID 651596); settings: NB7 neuroblastoma + caspase-8, TRAIL sensitization, luminescence viability, with TRAIL, mean of runs, at 10 µM, stronger effect = higher value
# [2] = as above; settings: NB7 neuroblastoma + caspase-8, without TRAIL, luminescence viability, without TRAIL, mean of runs, at 10 µM
# Chain of Tumor necrosis factor receptor superfamily member 10B (Homo sapiens) (O14763 whole entry, looked up): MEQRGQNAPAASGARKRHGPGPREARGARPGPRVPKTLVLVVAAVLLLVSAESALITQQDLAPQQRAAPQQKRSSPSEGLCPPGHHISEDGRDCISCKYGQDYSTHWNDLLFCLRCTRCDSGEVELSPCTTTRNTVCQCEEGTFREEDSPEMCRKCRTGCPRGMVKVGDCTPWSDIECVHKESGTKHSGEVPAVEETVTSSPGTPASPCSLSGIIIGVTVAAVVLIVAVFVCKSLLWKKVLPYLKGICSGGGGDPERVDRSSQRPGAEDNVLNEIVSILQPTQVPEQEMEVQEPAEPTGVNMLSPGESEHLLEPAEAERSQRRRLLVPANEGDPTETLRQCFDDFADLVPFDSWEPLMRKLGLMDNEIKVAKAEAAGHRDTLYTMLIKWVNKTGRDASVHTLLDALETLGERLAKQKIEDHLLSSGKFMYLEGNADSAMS
SMILES,activity [1],activity [2]
CCOc1cc(/C=N/N=C(/N)c2nonc2N)cc(Br)c1OCc1ccc(Cl)cc1,30.7%,37.3%
Cc1cc(O)c(C(=O)/C=C/c2ccc(Cl)cc2)c(=O)o1,83.4%,79.5%
Cc1ccc(NC(=O)c2nc(S(=O)(=O)Cc3ccccc3)ncc2Cl)cc1,83.5%,96.1%
Cc1ccc(C(=O)Nc2ccc(C)c(S(=O)(=O)N(C)C)c2)s1,52.5%,66.5%
CCOC(=O)c1ccc(N=c2sc(C(=O)OC)cc(=O)n2-c2ccc(C(=O)OCC)cc2)cc1,67.6%,37.6%
CCOC(=O)N1CCN(C(=O)CSCC(=O)Nc2nc(-c3ccc(-c4ccccc4)cc3)cs2)CC1,66.9%,68%
COc1cc(/C=C/c2nc3ccccc3c(=O)[nH]2)ccc1OC(F)F,55.6%,54.7%
O=C(Nc1nc2ccccc2[nH]1)c1ccccc1OC(F)F,76%,82.2%
COc1ccc(C)cc1NC(=O)CN(Cc1nnc(-c2ccc(Cl)cc2)o1)C1CCCC1,76.7%,92%
Cc1ccc(C(=O)/C=C/Nc2ccccn2)cc1,86.9%,79.8%
C=CCNC(=O)c1ccc2c3n(nc2c1)-c1ccccc1CO3,89.8%,90.5%
CCCc1c(C(=O)N/N=C/C=C/c2ccccc2)nnn1-c1nonc1N,47.5%,50.4%
COC(=O)c1sc(NC(=S)NC(=O)c2cccc(C)c2)nc1C,46.2%,33.2%
Cc1cccc(NC(=O)c2ccc3c(c2)OCCO3)c1,85%,83.5%
CC1CCCN(c2ncnc3c2cnn3-c2ccccc2)C1 (configuration not stated),86.1%,85.1%
C/C(=N\Nc1nc2ccccc2s1)c1cccs1,52.8%,30.2%
